Data published in PubChem BioAssay AID1851 (National Center for Advancing Translational Sciences (NCATS), 2009).
The campaign covered roughly 16,000 compounds. About 4,000 (25%) were called active. Another 26% or so got no clear call; they are omitted. The list is a sample of the results. A number with no mark means an inactive call. Calls follow the shape of the dose curve; as a rule, active = well fitted curve in the direction sought with a large enough effect; inconclusive = small, poorly fitted or top-dose-only effect, or effect the other way; inactive = no such curve, though single readings can be large or run the other way.

target: Cytochrome P450 2C9 (Homo sapiens) (UniProt P11712); experiment: Cytochrome panel assay with activity outcomes; settings: recombinant CYP, pro-luciferin dealkylation, luminescence, p450-cyp2c9; series mostly up to 57.1 µM; activity, negative = inhibition: at the top concentration
% is scaled to controls: 0 for no effect and ±100 for the full control effect.

Cytochrome P450 2C9 (Homo sapiens), sequence (P11712 whole entry, looked up): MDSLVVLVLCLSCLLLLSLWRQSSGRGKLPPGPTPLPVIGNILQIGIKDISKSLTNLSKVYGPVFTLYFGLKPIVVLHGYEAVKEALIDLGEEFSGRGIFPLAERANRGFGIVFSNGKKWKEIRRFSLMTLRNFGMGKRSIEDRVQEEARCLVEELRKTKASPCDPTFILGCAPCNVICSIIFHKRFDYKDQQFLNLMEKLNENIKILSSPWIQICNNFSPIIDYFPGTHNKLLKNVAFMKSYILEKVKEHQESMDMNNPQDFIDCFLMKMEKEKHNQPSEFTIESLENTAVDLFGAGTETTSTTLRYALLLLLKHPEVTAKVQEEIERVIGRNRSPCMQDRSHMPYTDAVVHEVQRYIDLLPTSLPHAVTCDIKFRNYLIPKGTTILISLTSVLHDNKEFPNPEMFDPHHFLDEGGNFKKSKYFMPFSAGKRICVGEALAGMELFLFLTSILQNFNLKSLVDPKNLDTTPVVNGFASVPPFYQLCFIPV

| SMILES | activity, negative = inhibition | AC50 |
| --- | --- | --- |
| COC(=O)N1CCC2(CC1)CCN(c1ccccn1)CC2 | -3.68% | – |
| COc1cccc(N2C(=O)C(CC(=O)Nc3ccccc3)N(C3CCCCC3)C2=O)c1 (stereo not drawn) | – | 8.91 µM (active) |
| CC(C)(Oc1ccc(Cl)cc1)C(=O)Nc1ccncc1 | – | 0.501 µM (active) |
| CN(C)c1ncc2ncc(=O)n(Cc3ccc(F)cc3)c2n1 | – | 10 µM (active) |
| COC(=O)[C@@H]1C[C@H]1[C@@H](NC(=O)c1cnccn1)c1ccccc1 | – | inactive |
| Cn1c2c(c(=O)n(C)c1=O)C(C(F)(F)F)(C(F)(F)F)N=C(c1ccc(Cl)cc1)N2 | – | 2 µM (active) |
| Cc1ccccc1-c1nc(N2CCNCC2)c2ccccc2n1 | 0.671% [at 2.29 µM] | – |
| Cc1cc(Cl)ccc1OC(C)C(=O)Nc1ccc(S(=O)(=O)Nc2cnc3ccccc3n2)cc1 (stereo not drawn) | – | 0.631 µM (active) |
| O=C(c1cc(C(F)(F)F)cc(C(F)(F)F)c1)N1CCC2(CCN(Cc3ccccc3)CC2)CC1 | -0.296% | – |
| O=C(CCn1c(=S)[nH]c2ccccc2c1=O)NCCCN1CCOCC1 | -1.93% | – |
| COc1ccc(C2(C(=O)N3CCOCC3)CCCC2)cc1 | -17.7% | – |
| Cc1noc(C)c1C(=O)N1CCC2(CCCN(Cc3ccccc3)C2)CC1 | 10.1% | – |
| COc1cc(C)cc(OC)c1/C=C\C(=O)O | -15.8% [at 11.4 µM] | – |
| CS(=O)(=O)N1CCC2(CC1)CN(C(=O)Nc1ccccc1)C2 | 8.74% | – |
| OCCN1CCN(CCOc2cccc(Cl)c2)CC1 | -19.2% | – |
| N#Cc1cccc(-c2nc3cnc(N4CCOCC4)nc3n(C3CC3)c2=O)c1 | -15.8% | – |
| COc1ccc(C(=O)Nc2nc3c(s2)Cc2cc(OC)ccc2-3)cc1 | – | 5.62 µM (active) |
| CCOC(=O)[C@@]12C[C@@H]1/C(=N/O)c1ccccc1O2 | -1.19% | – |
| CCOC(=O)Cc1csc(NC(=O)c2sc3nc4ccc(CC)cc4cc3c2N)n1 | – | 0.447 µM (active) |
| CC(C)(C)c1ccc(C(=O)Nc2ccc(NC(=O)c3ccco3)cc2)cc1 | – | 8.91 µM (active) |
| Cc1ccc(-n2ncc3c2ncn2nc(-c4ccco4)nc32)c(C)c1 | -11.5% | – |
| c1csc(CNc2cc(-c3ccoc3)ncn2)c1 | -7.77% [at 2.29 µM] | – |
| COc1cc2cc3c(N)c(C(=O)Nc4sc(C)c(C)c4C#N)sc3nc2cc1OC | -13.7% | – |
| CC1=C(C(=O)O)N2C(=O)[C@@H](NC(=O)[C@@H](N)C3=CCC=CC3)[C@@H]2SC1 | 11.2% | – |
| COc1ccc(C(N)=O)cc1NC(=O)c1cccc(F)c1 | -18.9% | – |
| COc1ccc2[nH]cc(CCNc3ncnc4ccc(-c5ccccc5CN(C)C)cc34)c2c1 | -13.9% [at 2.29 µM] | – |
| CCCCCCCNS(=O)(=O)c1cccc2c(Cl)cccc12 | -21.1% | – |
| c1nc(NCCc2cnc[nH]2)c2[nH]cnc2n1 | -20.1% [at 11.4 µM] | – |
